Test results as given in PubChem BioAssay (NCI).
About 79,000 compounds went through this panel and 15% of them were active in at least one assay; those are over-represented in the sample as a whole. The source made the active and inactive calls. No stated cut-off is given here; in the data, active means growth inhibition above about 70%; inactive means the rest.

Experiments:
[1] = NCI Yeast Anticancer Drug Screen. Data for the rad50 strain (AID 155);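 further: 0% = growth of vehicle-only cultures of the same strain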; conditions: S. cerevisiae rad50 strain growth inhibition, hits give high values
Summary of the method: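 Relative growth inhibition (compound vs vehicle) was measured in yeast with a defined repair-gene alteration.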

[2] = NCI Yeast Anticancer Drug Screen. Data for the mec2-1 strain (AID 157); conditions: S. cerevisiae mec2-1 strain, hits give high values
Summary of the method: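 Readout is yeast growth inhibition, normalised to vehicle-treated controls, in the mec2-1 strain exposed to compound.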

[3] = NCI Yeast Anticancer Drug Screen. Data for the sgs1 mgt1 strain (AID 161);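 further: 0% = growth of cultures given vehicle only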; conditions: S. cerevisiae sgs1 mgt1 strain, hits give high values
Summary of the method: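 Percent growth inhibition was derived by comparing compound-exposed mutant yeast with vehicle-exposed cultures. The strain carries alterations in DNA damage repair.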

[4] = NCI Yeast Anticancer Drug Screen. Data for the cln2 rad14 strain (AID 165);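 further: 0% = growth equal to vehicle treated cultures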; conditions: S. cerevisiae cln2 rad14 strain, hits give high values
Summary of the method: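 Relative to vehicle controls, growth inhibition of compound-treated cln2 rad14 yeast was recorded.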

[5] = NCI Yeast Anticancer Drug Screen. Data for the bub3 strain (AID 167); conditions: S. cerevisiae bub3 mutant strain, hits give high values
Summary of the method: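 Screening used yeast with an engineered genetic alteration affecting cell cycle control. Compound-exposed cultures were compared with vehicle cultures, and reduced growth was taken as inhibition.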

[6] = NCI Yeast Anticancer Drug Screen. Data for the mlh1 rad18 strain (AID 175); conditions: S. cerevisiae mlh1 rad18 strain growth inhibition, hits give high values
Summary of the method: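 Test agents were incubated with a yeast strain of defined genotype (DNA damage repair defect). Inhibition of growth was derived by comparison with vehicle-exposed cultures.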

[7] = at 5.0 µM (retest, dose inferred, filed as 0.5)
[8] = at 50.0 µM (retest, dose inferred, filed as 5.0)

Measured: growth inhibition

COc1ccc(CCCC(=O)O)c2c(OC)cccc12
inactive: [1]; [7] 14% | [1]; [8] 58% | [2]; [7] 0% | [2]; [8] 48% | [2]; at 50.0 µM 39.9% | [3]; [7] 7% | [3]; [8] 62% | [3]; at 50.0 µM 60.8% | [4]; [7] 23% | [4]; [8] 55% | [5]; [7] 4% | [5]; [8] 60% | [5]; at 50.0 µM 49.9% | [6]; [7] 5%
active: [1]; at 50.0 µM 80.8% | [4]; at 50.0 µM 72.2% | [6]; [8] 73% | [6]; at 50.0 µM 78.3%

Cc1cccc(C)c1NC(=O)/C(Cl)=C(/Cl)C(=O)O
inactive: [1]; [7] 66% | [2]; [7] 67% | [4]; [7] 47% | [6]; [7] 63%
active: [1]; [8] 98% | [1]; at 50.0 µM 91.2% | [2]; [8] 99% | [2]; at 50.0 µM 86.2% | [3]; [7] 82% | [3]; [8] 98% | [3]; at 50.0 µM 88% | [4]; [8] 81% | [4]; at 50.0 µM 82.8% | [5]; [7] 85% | [5]; [8] 99% | [5]; at 50.0 µM 90% | [6]; [8] 99% | [6]; at 50.0 µM 93.8%

CCOC(=O)/C(=C\c1cccc(C(F)(F)F)c1)P(=O)(OCC)OCC
active: [1]; at 50.0 µM 75.7% | [2]; [8] 74% | [2]; at 50.0 µM 79% | [5]; [8] 85% | [5]; at 50.0 µM 71.8% | [6]; [8] 82%
inactive: [1]; [7] 31% | [1]; [8] 50% | [2]; [7] -8% | [3]; [7] 3% | [3]; [8] 55% | [3]; at 50.0 µM 68.1% | [4]; [7] 26% | [4]; [8] 40% | [4]; at 50.0 µM 42.1% | [5]; [7] 27% | [6]; [7] 13% | [6]; at 50.0 µM 52.2%

C=Cc1nc(N)nc(-c2ccc(C)cc2)n1
active: [1]; [8] 91% | [1]; at 50.0 µM 92.3% | [2]; [8] 94% | [2]; at 50.0 µM 91.3% | [3]; [8] 95% | [3]; at 50.0 µM 92.6% | [4]; [8] 74% | [5]; [8] 93% | [5]; at 50.0 µM 86% | [6]; [8] 96% | [6]; at 50.0 µM 95.2%
inactive: [1]; [7] 7% | [2]; [7] 12% | [3]; [7] 3% | [4]; [7] -8% | [4]; at 50.0 µM 49.2% | [5]; [7] 6% | [6]; [7] 7%

CN(CN(C)N=Nc1ccc(Cl)cc1)CN(C)N=Nc1ccc(Cl)cc1
inactive: [1]; [7] -14% | [1]; [8] 9% | [1]; at 50.0 µM -3.1% | [2]; [7] 3% | [2]; [8] -8% | [2]; at 50.0 µM -1.75% | [3]; [7] -24% | [3]; [8] 4% | [3]; at 50.0 µM 4.7% | [4]; [7] -6% | [4]; [8] -2% | [4]; at 50.0 µM 19.9% | [5]; [7] 0% | [5]; [8] 4% | [5]; at 50.0 µM -0.7% | [6]; [7] -12% | [6]; [8] 3% | [6]; at 50.0 µM 9.7%

OCC(c1ccccc1)[P+](c1ccccc1)(c1ccccc1)c1ccccc1 (configuration not stated)
inactive: [1]; [7] 2% | [1]; [8] 34% | [2]; [7] -8% | [2]; [8] 45% | [2]; at 50.0 µM 49.9% | [3]; [7] -9% | [3]; [8] 0% | [4]; [7] -42% | [4]; [8] -1% | [4]; at 50.0 µM 31.9% | [5]; [7] 0% | [5]; [8] 13% | [5]; at 50.0 µM 26.3% | [6]; [7] -14% | [6]; [8] 5% | [6]; at 50.0 µM 59.6%
active: [1]; at 50.0 µM 79.2% | [3]; at 50.0 µM 74.3%

O=Cc1nc2c3cccnc3ccc2n1Cc1ccccc1
inactive: [1]; [7] -4% | [1]; [8] 24% | [1]; at 50.0 µM 0.05% | [2]; [7] -17% | [2]; [8] 8% | [2]; at 50.0 µM -18.8% | [3]; [7] -17% | [3]; [8] 15% | [3]; at 50.0 µM 35.4% | [4]; [7] -2% | [4]; [8] 5% | [4]; at 50.0 µM 26.7% | [5]; [7] 0% | [5]; [8] 11% | [5]; at 50.0 µM 57.4% | [6]; [7] 8% | [6]; [8] 34% | [6]; at 50.0 µM 40.9%

O=c1[nH]c2ccccc2c(O)c1/C=N/C(=S)NCCc1ccccc1
inactive: [1]; [7] 26% | [1]; [8] 28% | [1]; at 50.0 µM -41.5% | [2]; [7] 25% | [2]; [8] 22% | [2]; at 50.0 µM -21.8% | [3]; [7] 28% | [3]; [8] 29% | [3]; at 50.0 µM 5.4% | [4]; [7] 21% | [4]; [8] 11% | [4]; at 50.0 µM 9.6% | [5]; [7] 30% | [5]; [8] 20% | [5]; at 50.0 µM 4.65% | [6]; [7] 28% | [6]; [8] 22% | [6]; at 50.0 µM 7.5%

COc1ccc2cc3c4cc(OC)c(OC)cc4ccn3c2c1
active: [3]; [8] 81% | [4]; [8] 71% | [4]; at 50.0 µM 80% | [5]; [8] 84% | [6]; [8] 88% | [6]; at 50.0 µM 91.5%
inactive: [1]; [7] 3% | [1]; [8] 65% | [1]; at 50.0 µM 33.1% | [2]; [7] -1% | [2]; [8] 58% | [2]; at 50.0 µM 15.3% | [3]; [7] 16% | [3]; at 50.0 µM 62.4% | [4]; [7] 5% | [5]; [7] -1% | [5]; at 50.0 µM 24.2% | [6]; [7] 12%
